According to the supplement of paper PMC7556523:
Unmarked numbers belong to inactive results.

Legend:
[1] = test system: Sporothrix brasiliensis CBS 133006; assay: growth inhibition relative to untreated control; higher = more growth inhibition (more antifungal activity), active = 80 or more; extreme values may be limits of the assay; settings: 1 µM; 48 h
Summary of the method: (§1)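 Library compounds at a final 1 μM were incubated with yeast-form cells of the reference isolates (1 x 10^5 CFU/ml) for 48 h at 35°C in 5% CO2. Growth was judged by inverted light microscopy and measured spectrophotometrically in quadruplicate runs. Values give percent growth inhibition relative to untreated cells.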

[2] = test system: Sporothrix schenckii ATCC 32286; assay: as above; settings: 1 µM; 48 h
Summary of the method: as §1

| Structure (SMILES) | growth inhibition [1] | growth inhibition [2] [%] |
| --- | --- | --- |
| Clc1cccc(C(c2ccc(CN3CCNCC3)cc2)n2ccnc2)c1 (stereo not drawn) | 3% | 7 |
| CCC(Sc1nc2ccccc2o1)C(=O)Nc1nccs1 (stereo not drawn) | 5.75% | 15.5 |
| COC(=O)Nc1nc2cc(C(=O)c3ccccc3)ccc2[nH]1 | 3.75% | 16 |
| O=C(c1ccco1)N(CCCn1ccnc1)c1nc2c(Cl)cccc2s1 | 6% | 10.2 |
| COc1ccc(-c2cnc3ccc(N4CCCC4)nn23)cc1OC | 21% | 0 |
| CN1CCN(S(=O)(=O)c2ccc(-c3ccc4c(Nc5ncc(Cl)cn5)ccnc4c3)cc2)CC1 | 13% | 10.8 |
| O[C@@H](c1cc(C(F)(F)F)nc2c(C(F)(F)F)cccc12)[C@H]1CCCCN1 | 6% | 15.2 |
| Clc1ccc(CCNc2cc(-c3ccccc3)nc3ncnn23)cc1 | 9.75% | 18.2 |
| Cc1cccc(NC(=O)c2cc(S(=O)(=O)N(C)c3ccc(F)cc3)ccc2Cl)n1 | 4.25% | 8.25 |
| CC1CS(=O)(=O)CCN1/N=C/c1ccc([N+](=O)[O-])o1 (stereo not drawn) | 6% | 7 |
| CS(=O)(=O)c1cccc(-c2cnc3[nH]cc(-c4ccc(CCC(=O)O)cc4)c3c2)c1 | 4.25% | 0 |
| c1ccc(-c2[nH]c3ccccc3c2C(c2ccccn2)N2CCCC2)cc1 (stereo not drawn) | 4.25% | 12.2 |
| C[C@H](c1ccc2c(c1)CCCC2)N(C)c1ncc2c(N)nc(N)nc2n1 | 10% | 0 |
| Cc1nn2c(=O)c3c([nH]c2c1-c1ccc(Cl)cc1)CCCC3 | 12.8% | 15.8 |
| O=C(NCCc1ccccc1)c1cc(-c2cccnc2)cnc1NCC1CC1 | 0% | 0 |
| CCN(CC)S(=O)(=O)c1ccc(C(=O)Nc2cc(C)nn2-c2nc(C)c(C)c(=O)[nH]2)cc1 | 1.25% | 0 |
| COc1ccc(Oc2ccc([C@@H](C)N(C)c3ncc4c(N)nc(N)nc4n3)cc2)cc1 | 5.75% | 4.25 |

| Structure (SMILES) | growth inhibition [1] | growth inhibition [2] [%] |
| --- | --- | --- |
| COC(=O)C1=C(C)NC(C)=C(C(=O)OC(C)C)C1c1cccc2nonc12 (stereo not drawn) | 10.8% | 11 |
| O=C(C1CCN(c2nnc(-n3cccc3)s2)CC1)N1CCC(Cc2ccccc2)CC1 | 7.5% | 0.5 |
| CCC(=O)Nc1ccccc1C(=O)Nc1ccccn1 | 0% | 1.5 |
| CN1CCN(CCCOc2ncc(Nc3ncc(-c4ccc(C(F)(F)F)c(F)c4)nc3C(N)=O)cn2)CC1 | 12.5% | 0 |
| Cc1cc(Nc2ccc(C(F)(F)F)cc2)n2ccnc2n1 | 12.2% | 1 |
| CC1(C)Cc2c(c(N3CCOCC3)nc3snc(Br)c23)CO1 | 4.5% | 6.5 |
| CC1=NN(c2nc3ccccc3s2)C(=O)C1Cc1cccc2ccccc12 (stereo not drawn) | 17.2% | 14.8 |
| Cc1cc(C)c2cc(C(=O)NC3CCCCCCC3)[nH]c2c1 | 6% | 6.25 |
| O=C(Nc1ccc(N2CCNCC2)nc1)c1oc(-c2ccccc2)nc1C(F)(F)F | 15.2% | 13.5 |
| Cc1ccc2c(c1C)NC(=O)C21NN=C(c2ccccc2)S1 (stereo not drawn) | 7.25% | 4.5 |
| CNc1snc(C)c1C(=O)NCCOc1ccc(OC)cc1 | 12.2% | 7.5 |
| Clc1ccc(-n2cc(COc3ccnc4ccccc34)nn2)cc1 | 13.5% | 10 |
| CNc1cc(C)nc(C2CN(C(=O)c3n[nH]c4ccccc34)CCO2)c1 (stereo not drawn) | 5.75% | 4.5 |
| O=C(NC1CC1)c1ccc(CSCc2ccccc2Cl)o1 | 6.25% | 2 |
| CCc1c(C)nc(-n2nc(C)cc2NC(=O)c2ccccc2SC)[nH]c1=O | 93.5% (active) | 76.8 |
| O=C(COc1cccc(F)c1)Nc1nc(-c2ccccn2)cs1 | 22.5% | 8.75 |
| O=C(NC1CC1)c1ccc(N2CCOc3ccc(Cl)cc32)s1 | 7% | 11.8 |
